Screening data from PubChem BioAssay.
TDP1 block = qHTS Assay for Inhibitors of Tyrosyl-DNA Phosphodiesterase (TDP1) | recombinant TDP1, AlphaScreen DNA substrate cleavage | Potency, µM (doses to about 130 µM), for the others: at the top dose activity change, negative = inhibition, hits mostly inhibitors | 350,000 tested, 0.28% active | AID 485290, 2010; note: nearly all actives have a fitted effect of over 40% in size
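Steps: enzyme plus compound, 15 min RT; add biotin/phosphotyrosine-FITC oligonucleotide (15 nM final), react 5 min; add donor/acceptor beads (10 ug/ml final), 10 min; read AlphaScreen. Tdp1 at 1 nM final.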
APE1 inh = qHTS Assay for Inhibitors of the Human Apurinic/apyrimidinic Endonuclease 1 (APE1); AID 2517, 2012; recombinant APE1, TAMRA/BHQ-2 abasic DNA cleavage fluorescence; 350,000 tested, 0.35% active; Potency, µM (highest dose often 65.8 µM), inactives show at the highest dose activity change, negative = inhibition, usual class: inhibitors; DNA repair nuclease/redox regulator APEX1 (Homo sapiens), P27695;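 note: plate controls were vehicle for no effect and reference inhibitor for full effect; nearly all actives have a fitted effect of over 55% in size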
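Measures dequenching upon AP-site incision of a 5'-TAMRA/3'-BHQ-2 THF-containing duplex, 50 nM; human APE1 0.75 nM after 15 min room-temperature exposure to compound; kinetic three-point read at one-minute spacing.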
BLM helicase inh = qHTS Assay for Inhibitors of Bloom's syndrome helicase (BLM); RecQ-like DNA helicase BLM (Homo sapiens), P54132; Potency, µM (titrated, usually from 56.1 µM), without a hit: top-dose activity change, negative = inhibition, most hits filed as inhibitors; recombinant BLM DNA unwinding, fluorescence dequenching; 350,000 tested, 0.2% active;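 note: plate controls were vehicle for no effect and no enzyme for full effect; nearly all actives have a fitted effect of over 35% in size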
RECQ1 inh-1 = qHTS Assay for Inhibitors of RecQ-Like Dna Helicase 1 (RECQ1). ATP-dependent DNA helicase Q1 (Homo sapiens), P46063. RECQ1 DNA unwinding, red fluorescence kinetic read. Potency, µM (titrated, usually from 57.3 µM), for inactives: at the highest dose activity, negative = inhibition, most hits filed as inhibitors. 240,000 tested, 0.54% active. AID 2549, 2010;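 note: plate controls were vehicle for no effect and no enzyme for full effect; nearly all actives have a fitted effect of over 30% in size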
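RECQ1T1 50 nM; forked duplex (20 bp + 30-nt ss tails) 200 nM, ATP 2 mM final; pH 8.0, 2 mM MgCl2, 2.5 ug/ml poly(dI-dC); 15 min compound preincubation; discontinuous kinetic read over 2 h at RT.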
RGS4 inhibitor = Inhibitors of Regulator of G Protein Signaling (RGS) 4: qHTS | Transcreener GDP fluorescence polarization, RGS4-accelerated GTP hydrolysis | Potency, µM (doses to about 114 µM), for inactives: top-dose activity change, negative = inhibition, actives largely listed as inhibitors | 390,000 tested, 0.039% active; note: nearly all actives have a fitted effect of over 75% in size
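MLSMR compounds (23 nl, pin-transferred) preincubated 10 min at room temperature with a 500nM (2x) first reagent, then RGS4 at 900nM (2x) plus Transcreener GDP mix added; fluorescence polarization (620/688 nm) read before and after 90 min at 30 °C.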
GCN5L2 inh = qHTS Assay for Inhibitors of GCN5L2; Histone acetyltransferase KAT2A (Homo sapiens), Q92830; GCN5L2 HAT assay, ThioGlo1 CoA-SH fluorescence; Potency, µM (titrated, usually from 58.9 µM), without a hit: top-dose activity change, negative = inhibition, hits mostly inhibitors; 390,000 tested, 0.21% active
Target sequence (Q92830 whole entry, looked up): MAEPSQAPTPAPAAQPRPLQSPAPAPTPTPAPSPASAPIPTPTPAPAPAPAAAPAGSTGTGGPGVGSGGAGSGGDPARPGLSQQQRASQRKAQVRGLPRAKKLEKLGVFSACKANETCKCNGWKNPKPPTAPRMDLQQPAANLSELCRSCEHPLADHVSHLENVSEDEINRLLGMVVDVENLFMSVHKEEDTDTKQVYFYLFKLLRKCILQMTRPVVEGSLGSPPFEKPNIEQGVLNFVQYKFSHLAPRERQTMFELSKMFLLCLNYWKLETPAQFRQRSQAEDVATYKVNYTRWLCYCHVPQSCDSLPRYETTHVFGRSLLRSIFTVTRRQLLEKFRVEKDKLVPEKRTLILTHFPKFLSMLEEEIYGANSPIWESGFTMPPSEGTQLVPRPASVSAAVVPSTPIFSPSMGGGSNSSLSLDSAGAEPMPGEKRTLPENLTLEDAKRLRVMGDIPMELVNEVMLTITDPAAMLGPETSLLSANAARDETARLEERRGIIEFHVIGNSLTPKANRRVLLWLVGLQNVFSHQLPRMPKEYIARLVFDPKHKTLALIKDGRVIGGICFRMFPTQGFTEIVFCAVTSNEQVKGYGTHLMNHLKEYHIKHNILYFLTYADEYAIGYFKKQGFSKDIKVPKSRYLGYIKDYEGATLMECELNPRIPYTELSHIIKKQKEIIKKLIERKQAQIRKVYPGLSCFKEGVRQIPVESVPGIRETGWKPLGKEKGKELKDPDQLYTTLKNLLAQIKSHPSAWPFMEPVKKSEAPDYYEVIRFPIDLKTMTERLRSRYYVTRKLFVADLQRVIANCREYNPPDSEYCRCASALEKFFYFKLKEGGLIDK
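qHTS, 1536-well. 20nM enzyme, pH 7.5 HEPES/EDTA/Tween-20 buffer; 15 min compound preinc., RT. Start: 75uM H3(1-25), 70uM AcCoA, 50uM ThioGlo1. Read Ex340/Em540 at t=0 (autofluorescence flag) and t=20 min.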
RECQ1 conf = Confirmation qHTS Assay for Inhibitors of RecQ-Like Dna Helicase 1 (RECQ1) | shares compounds with RECQ1 inh-1 | RECQ1 helicase DNA unwinding, fluorescence | Potency, µM (titrated, usually from 229 µM), inactives show at the top dose activity change, negative = inhibition, usual class: inhibitors | 610 tested, 28% active | AID 2708, 2010; note: nearly all actives have a fitted effect of over 45% in size
ADP FP counter = Counterscreen for RECQ1 Inhibitors: ADP Fluorescence Polarization Displacement Assay; ADP fluorescence polarization displacement counterscreen; Potency, µM (series often up to 228 µM), without a hit: at the top dose activity change, negative = inhibition, most hits filed as inhibitors; 530 tested, 27% active; shares compounds with RECQ1 inh-1; note: nearly all actives have a fitted effect of over 45% in size
RECQ1 inh-2 = Confirmation qHTS Assay for Inhibitors of RecQ-Like Dna Helicase 1 (RECQ1) - Round 2 Cherry Picks; recombinant RECQ1 DNA unwinding, red fluorescence; AID 504841, 2011; Potency, µM (top dose mostly 119 µM), without a hit: at the top dose activity, negative = inhibition, actives largely listed as inhibitors; 1,100 tested, 15% active; shares compounds with RECQ1 inh-1; note: nearly all actives have a fitted effect of over 50% in size
Starred values were filed as active, the others as inactive; i = inactive; ? = inconclusive; . = not tested or not shown; ! = not active in a repeat; [ ] = another dose, or the depositor's remark. An excerpt weighted towards active compounds, which were near 0.87% of everything screened. Calls come from the whole dose curve; as a rule, active = well fitted curve in the direction sought with a large enough effect; inconclusive = small, poorly fitted or top-dose-only effect, or another doubt; inactive = no such curve, though single readings can be large; an effect the other way counts as inactive or inconclusive. Unless noted, % is set by controls: 0 for no effect and ±100 for the full control effect; potency is the fitted concentration of half-maximal effect.

SMILES	TDP1 block	APE1 inh	BLM helicase inh	RECQ1 inh-1	RGS4 inhibitor	GCN5L2 inh	RECQ1 inh-2	others
COC(=O)c1cn(C)c2ccc(S(=O)(=O)N3CCCC3)cc2c1=O	4%	-3%	-2%	?	-12%	-17%	-31%
O=S(=O)(Nc1nc2ccccc2nc1Nc1ccc(N2CCOCC2)cc1)c1cc(Cl)ccc1Cl	5%	-4%	-9%	?	-26%[11.4 µM]	-5%	-12%
COc1cccc(-c2nnc(SC(C(=O)c3c[nH]c4ccccc34)c3ccccc3)n2C)c1 (stereo not drawn)	4%	-6%	-4%	-7%	-3%	2%	.	RECQ1 conf=2%;ADP FP counter=15%
O=C(Nc1cc(S(=O)(=O)N2CCOCC2)ccc1Cl)c1ccc(=O)[nH]c1	-5%	-8%	.	.	-1%	3%	.
C#CCn1c(=NC(=O)c2ccc(S(=O)(=O)N3CCCc4ccccc43)cc2)sc2cc(S(N)(=O)=O)ccc21	5%	2%	-4%	0%	15%	-9%	.	RECQ1 conf=-7%;ADP FP counter=20%
Cn1c2c(c(=O)n(C)c1=O)C(c1ccccc1Cl)CC(=O)N2 (stereo not drawn)	3%	17%	-4%	-2%	12%	-9%	.
Cc1ccc(NC(=O)c2cc(S(=O)(=O)NCCc3ccccc3)ccc2F)cc1Cl	-4%	-5%	-10%	?	9%	-2%	-19%
Cc1ccc(OCc2nnc(NC(=O)c3ccco3)s2)cc1	3%	-1%	-4%	?	?	-10%	.
CC(=O)Nc1ccc(SCC(c2ccccc2)N2CCN(C)CCC2=O)cc1 (stereo not drawn)	6%	20%	4%	-12%	-15%	.	.
COC(=O)c1ccccc1NC(=O)CCS(=O)(=O)c1ccc(Br)cc1	.	?	2%	32µM*	-9%	-9%	?
C=CCNC(=O)c1cc(-c2cccs2)on1	.	9%	.	.	.	.	.
Cc1ccc(OCC(O)Cn2c3ccccc3c3ccccc32)cc1 (stereo not drawn)	-8%	-4%	-10%	?	-28%	1%	-48%
O=c1oc2ccccc2c2oc3cc(O)c(O)cc3c12	8%	?	10µM*!	25µM*	-20%	-18%	35µM*
COc1ccc(CNCC(O)(c2ccc(Cl)cc2)c2ccc(Cl)cc2)cc1OC	0%	-2%	-14%	14µM*	7%	5%	.	RECQ1 conf=?;ADP FP counter=22µM*
Cc1c(N2C(=O)CS/C2=N\N=C\c2ccccc2O)c(=O)n(-c2ccccc2)n1C	1%	-7%	-4%	i	21%	-17%	.	RECQ1 conf=19%;ADP FP counter=-23%
COC1=C(Nc2ccc(OC)cc2)C(=O)c2ccccc2C1=O	12%	4%	-11%	i	-26%	0%	.
CCOC(=O)c1ccccc1NC(=O)Cn1c(=O)n(Cc2ccc(C(=O)NCc3ccc4c(c3)OCO4)cc2)c(=O)c2ccccc21	4%	.	-5%	.	-14%	3%	.
O=C(C1CC1)N1CCN=C1SCc1cccc(F)c1	5%	6%	3%	?	-17%	1%	?
N#Cc1nc(NC2CCCC2)c2ncn(-c3cc(F)cc(F)c3)c2n1	-3%	.	.	.	.	.	.
N#CN1CCC(NS(=O)(=O)c2ccc(F)cc2)CC1	0%	.	.	.	.	.	.
Cc1cc(-n2c(SCc3ccccc3F)nc3[nH]ncc3c2=O)ccc1Cl	9%	.	-10%	.	-22%	-14%	.
O=C(CNC(=O)c1ccc([N+](=O)[O-])cc1)OC(C(=O)Nc1cc(C(F)(F)F)ccc1Cl)c1ccccc1 (stereo not drawn)	1%	.	.	.	.	.	.
CCCCn1c(NC(=O)c2ccco2)c(S(=O)(=O)c2ccc(C)cc2)c2nc3ccccc3nc21	0%	?	-23%	?	-5%	-11%	-28%
